An excerpt weighted towards active compounds, which were near 19% of everything screened.
TDP1 cell noCPT: qHTS for Inhibitors of human tyrosyl-DNA phosphodiesterase 1 (TDP1): qHTS in cells in absence of CPT; DT40 Tdp1-/- hTDP1 cells, no CPT, ATP luminescence, 48 h; Potency, µM (top dose mostly 46.2 µM), inactives show top-dose activity change, negative = growth inhibition, usual class: inhibitors; 15% of 420,000 active; also: potency is read from the fitted curve at half-maximal effect; % is scaled to controls: 0 for no effect and ±100 for the full control effect; nearly all actives have a fitted effect of over 55% in size
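No-CPT arm: Tdp1-/-;hTDP1 DT40 cells (400/well) plus compounds, incubated ≥48 hr at 37 °C. Readout CellTiter-Glo luminescence.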
Chronic BCR inh: qHTS Assay to Find Inhibitors of Chronic Active B-Cell Receptor Signaling; 0.05% of 340,000 active; ABC-DLBCL IkBa-CBG/CBR reporter, luminescence ratio, 4 h; Potency, µM (top dose mostly 46.1 µM), for the others: top-dose activity change, negative = inhibition, most hits filed as inhibitors; active = well fitted inhibition curve with a large enough effect in the signal ratio, with a control signal flat, not every such curve was filed as active; inconclusive = small, poorly fitted or top-dose-only effect, or effect the other way, or a change in a side signal; the % refers to the signal ratio;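 also: potency is read from the fitted curve at half-maximal effect; plate controls were basal doxycycline-induced cells for no effect and cells given 10 µM MG132 for full effect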
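Doxycycline induced both beetle luciferases in TMD8 lymphoma cells; IKK-driven degradation limits the IkappaBalpha-fused green signal, while red luminescence normalises for cell number and nonspecific effects. Compounds tested up to 46 uM, 4 hrs.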
TDP1 cell CPT: qHTS for Inhibitors of human tyrosyl-DNA phosphodiesterase 1 (TDP1): qHTS in cells in presence of CPT | chicken DT40 Tdp1-/-;hTDP1 cells + 20 nM CPT, ATP luminescence, 48 h | Potency, µM (doses to about 46.2 µM), inactives show at the highest dose activity change, negative = growth inhibition, actives largely listed as inhibitors | 12% of 420,000 active; also: potency is read from the fitted curve at half-maximal effect; % is scaled to controls: 0 for no effect and ±100 for the full control effect; nearly all actives have a fitted effect of over 55% in size
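Cell growth measured by CellTiter-Glo luminescence after a minimum 48 h, 37 C compound exposure with 20 nM CPT in Tdp1-knockout DT40 cells stably expressing hTDP1, seeded 400/well; qHTS titration format.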
IL-1B inflam inh: qHTS for Inhibitors of Inflammasome Signaling: IL-1-beta AlphaLISA Primary Screen; AID 743279, 2014; 4.7% of 360,000 active; THP-1 LPS/ATP IL-1B secretion, AlphaLISA, 16 h; hits give low values; activity change, % at 57.5 µM; in the data active = activity change below about -50%; inconclusive = mostly about -30% to -49%; also: % is scaled to controls: 0 for no effect and ±100 for the full control effect
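THP-1 cells pretreated 1 hr with compounds (up to 57.5 uM final), then stimulated with LPS (250 ng/mL final) plus ATP (1.25 mM final); secreted IL-1B measured by AlphaLISA after 16 hr, decreased signal indicating inhibition.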
MCF10A rereplic: A quantitative high throughput screen for small molecules that induce DNA re-replication in MCF 10a normal breast cells; MCF 10A DNA re-replication, Hoechst nuclear intensity, 48 h; 2.9% of 350,000 active; Potency, µM (highest dose often 46.1 µM), for the others: top-dose activity, positive = re-replication, most hits filed as activators; AID 624296, 2012; also: potency is read from the fitted curve at half-maximal effect; % of control where 0% means no effect; nearly all actives have a fitted effect of over 50% in size
SW480 rereplic: A quantitative high throughput screen for small molecules that induce DNA re-replication in SW480 colon adenocarcinoma cells | SW480 DNA re-replication, Hoechst DNA content imaging, 48 h | Potency, µM (doses to about 46.1 µM), inactives show top-dose re-replication activation, actives largely listed as activators | 1.8% of 340,000 active | AID 624297, 2012; also: potency is read from the fitted curve at half-maximal effect; % of control where 0% means no effect; nearly all actives have a fitted effect of over 55% in size
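Compounds, transferred as 23 nL by pin tool, were incubated with cells for 48 hr; DNA content per nucleus was then quantified by Hoechst staining and fluorescence plate imaging.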
The depositor's hits bear a star; i = inactive; ? = inconclusive; nt = no result given. Unless noted, calls follow the shape of the dose curve; as a rule, active = well fitted curve in the direction sought with a large enough effect; inconclusive = small, poorly fitted or top-dose-only effect, or another doubt; inactive = no such curve, though single readings can be large; an effect the other way counts as inactive or inconclusive.

SMILES | TDP1 cell noCPT | Chronic BCR inh | TDP1 cell CPT | IL-1B inflam inh | MCF10A rereplic | SW480 rereplic
COc1cccc(N(CC(=O)N2CCN(C)CC2)S(=O)(=O)c2ccc(C)cc2)c1 | -10% | 4% | -8% | -1 | ? | -7%
O=C(NCCOc1ccccc1Cl)c1cccc2c1C(=O)c1ccc(Cl)cc1S2(=O)=O | 16µM* | -2% | 23µM* | -30 | ? | -4%
COc1cc(/C=C\C(=O)NCc2ccc3c(c2)cc(C)n3C)cc(OC)c1OC | 26µM* | ? | -20% | -28 | -15% | -13%
Cc1occc1C(=O)N1CCCC(N2CCN(c3ccccc3F)CC2)C1 (stereo not drawn) | 2% | -1% | -14% | i | -7% | -24%
CCc1ccccc1S(=O)(=O)Cc1ccc(C(=O)NC(C)C)o1 | -26% | nt | ? | -11 | 4% | -3%
N#Cc1cc2c(nc1S(=O)(=O)Cc1ccccc1)CCCC2 | 0% | 1% | -1% | -7 | -3% | -1%
Cc1ccc(Cl)cc1N1CCN(C(=O)Cn2ccc3ccccc3c2=O)CC1 | 21µM* | 5% | 16µM* | -66* | ? | -3%
COCCNC(=O)c1onc(CSc2cc(C)cc(C)c2)c1C(=O)NCCOC | -29% | -10% | -3% | -3 | 3% | -16%
CC1=C(C(=O)N(C(C)C)C(C)C)CC(CC(=O)NCCN2CCOCC2)C(=O)N1CCCN1CCCC1=O (stereo not drawn) | 6% | nt | 12% | -19 | nt | nt
CC(CC12CC3CC(CC(C3)C1)C2)NCc1ccccc1O (stereo not drawn) | 16µM* | ? | 15µM* | -85* | ? | ?
O=C(CSC1=Nc2ccccc2C2=NC(c3ccccc3)C(=O)N12)NC1CCCCC1 (stereo not drawn) | -14% | ? | -9% | -12 | ? | -1%
COC(=O)c1cc(Cl)c(NC(=O)c2ccc(C(C)(C)C)cc2)cc1OC | 18µM* | -1% | 26µM* | 22 | 9.2µM* | 20%
CCOc1cc(CNC(=O)CCCn2c(=O)c3cccn3c3cccnc32)cc(OCC)c1OCC | 23µM* | -2% | ? | -16 | 0% | -5%
Nc1nccnc1C(=O)OCC(=O)Nc1ccc2[nH]c(=O)[nH]c2c1 | -1% | 2% | -16% | 3 | -1% | -9%
Cc1ccc(S(=O)(=O)N2C[C@H]3N(C(=O)OC(C)C)N(C(=O)OC(C)C)C[C@H](OC(=O)Nc4c(C)noc4C)[C@@]3(O)C2)cc1 | ? | nt | ? | -51* | nt | nt
O=C(NC1CCCCC1)c1ccc(CSc2nc3ccncc3n2Cc2cccc(F)c2)cc1 | 18µM* | nt | ? | nt | nt | nt
CC(C)(C)c1ccc(/C=C/C(=O)Nc2cccnc2)cc1 | ? | 0% | ? | -52* | ? | -1%
CCN(Cc1ccccc1)C(=O)c1cc(S(=O)(=O)N2CCOCC2)ccc1N1CCCC1 | 16µM* | -1% | ? | -9 | 4% | 11%
CCCOc1ccc(C(=O)Nc2cccc(NC(=O)c3cccc(Cl)c3)c2)cc1 | -27% | nt | -24% | nt | nt | nt
CCOC(=O)c1cc(NC(=O)c2ccccc2)c(=O)n2c1oc1ccccc12 | ? | 9% | -13% | 4 | -4% | 8%
COc1ccc(CCNC(=O)c2ccc(F)c(S(=O)(=O)N3CCCCC3)c2)cc1 | 23µM* | nt | ? | 22 | nt | nt
Cn1c(SCC(=O)NNC(=O)c2ccccc2)nnc1C(F)(F)F | 0% | -7% | 0% | 20 | -5% | -3%
O=C(N[C@H]1c2ccccc2C[C@H]1O)[C@H]1O[C@@H](n2ccc(=O)[nH]c2=O)[C@H](O)[C@@H]1O | 8% | nt | 4% | 9 | nt | nt
CC(=O)c1ccccc1OCc1ccc(S(=O)(=O)Cc2ccccc2)cc1 | 21µM* | ? | 26µM* | -60* | 3% | -61%
CCOC(=O)c1cc(C(=O)OCC)c2ccccn2c1=O | 18µM* | 0% | ? | -14 | ? | ?
SMILES | TDP1 cell noCPT | Chronic BCR inh | TDP1 cell CPT | IL-1B inflam inh | MCF10A rereplic | SW480 rereplic
COc1ccc(C2CC(c3cccs3)n3nc(N)nc3N2)cc1 (stereo not drawn) | ? | 1% | 23µM* | -59* | ? | ?
Cc1ccc2oc(C(=O)NCCCN3CCOCC3)c(C)c2c1 | ? | 0% | ? | 10 | ? | -5%
COCCn1c(=NC(=O)CCS(=O)(=O)c2ccccc2)sc2cc(C(=O)OC)ccc21 | 17% | 1% | 5% | 1 | -7% | -6%
Cc1ccc(CN2CCN(Cc3nc(C(C)C)cs3)CC2CCO)cc1 (stereo not drawn) | 12µM* | -14% | ? | 2 | -5% | -6%
CCCOc1ccc(CNC(=O)C(CC)n2nc(C)c3sc4ccccc4c3c2=O)cc1 (stereo not drawn) | 23µM* | nt | 21µM* | nt | nt | nt
COc1ccc(C2CC(=O)C3=C(C2)NC(C)=C(C(=O)Nc2ccccc2C)C3c2coc3ccc(C)cc3c2=O)cc1OC (stereo not drawn) | ? | 11% | 21µM* | -10 | 7% | 11%
CCOC(=O)c1c(-c2ccccc2)oc2ccc(OCC(O)CN(C)C)cc12 (stereo not drawn) | 23µM* | ? | ? | -65* | 5% | ?
O=c1cc(-c2ccccc2Cl)oc2cc(O)cc(O)c12 | -27% | 0% | 2% | 46 | ? | 1%
O=C(C[n+]1cc(Br)cc2ccccc21)c1ccc(Cl)cc1 | 18µM* | 0% | ? | -9 | ? | 10%
CN(C)c1ccc(/C=C/c2sc3ccccc3[n+]2CCCCI)cc1 | 0.71µM* | nt | 0.56µM* | nt | nt | nt
COc1ccc(C)cc1N(CC(=O)NC1CCCC1)C(=O)Cn1nnc(-c2ccc(C)o2)n1 | -23% | -1% | 1% | 0 | 25% | -53%
CCOc1ccc(N(CC(=O)N2CCOCC2)S(=O)(=O)c2ccc(Cl)cc2)cc1 | -13% | 1% | -19% | -20 | -17% | -8%
O=C(CCS(=O)(=O)c1ccc(F)cc1)N1CCOCC1 | 23% | 2% | 4% | 24 | 0% | -2%
Cc1cccc(CN2CCN(C(=O)c3ccccc3F)CC2)c1 | -4% | 5% | -8% | ? | 2% | 4%
CC(CCc1ccccc1)NC(=O)C(=O)c1c[nH]c2ccccc12 (stereo not drawn) | ? | ? | -30% | 16 | 10µM* | 24%
CC(C)Cc1nnc(NC(=O)c2ccc3c(=O)n4c(nc3c2)CCC4)s1 | -23% | 1% | -17% | 63 | 0% | -4%
Cc1nc(CSc2nc3[nH]ncc3c(=O)n2-c2ccccc2)cs1 | -3% | ? | -13% | 9 | -1% | -1%
